PubChem BioAssay AID488966 (Southern Research Specialized Biocontainment Screening …, 2010)
Out of some 340,000 compounds screened, about 55 (0.02%) were called active.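 The calls were made as follows: active = phage lysis inhibition, versus mean bacterial control, above a set limit; inconclusive = no clear call, values can overlap the other calls; inactive = the rest.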 Only a sample is shown. Entries with a potency or affinity are not part of this list.

experiment: inhibition of K1F phage lysis, E. coli UTI89, bacterial capsule biogenesis inhibitors, alamar blue (AID 488966); details: 2 h; inhibition: at 100 µM, hits give high values unless noted; series mostly up to 300 µM; inhibition of phage lysis: at the top concentration;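 also: capsule biogenesis inhibitors block K1F phage lysis so surviving cells raise fluorescence; higher fluorescence means more inhibition of phage lysis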

Row | Structure (SMILES) | inhibition | inhibition of phage lysis
1 | Cc1ccc(CC(NC(=O)c2ccccc2)C(=O)NC(CC(C)C)C(=O)O)cc1 (centres undefined) | 0.84% (inactive) | 
2 | Cc1cc(C)c2c3c(oc2n1)C(=O)N(c1cccc(Cl)c1)CC(=O)N3 | 0.63% (inactive) | 
3 | COc1ccc(C[C@@H]2CN3C(=NC[C@@H]3Cc3ccc(O)cc3)N2C[C@H](C)NC(=O)CCC2CCCCC2)cc1 | 0.18% (inactive) | 
4 | O=C(NCc1ccccc1Cl)c1cc([N+](=O)[O-])ccc1Cl | 0.11% (inactive) | 
5 | C[C@H](NC(=O)c1nc[nH]c1C(=O)N[C@@H](CCCCNC(=O)OC(C)(C)C)C(=O)OC(C)(C)C)c1ccccc1 | 2.05% (inactive) | 
6 | Cc1ccc(NC(=O)CN(C)C(=O)COc2ncnc3ccc(Br)cc23)cc1 | 0.5% [at 50 µM, hits give high values] (inactive) | 
7 | Cc1cccc(NC(=O)Nc2ccncc2)c1 | 3.48% (inactive) | 
8 | Cc1noc(/C=C/c2ccccn2)c1[N+](=O)[O-] | 0.12% (inactive) | 
9 | COc1ccc(C(=O)N2CCN(C)C(C)C2)cc1OC1CCN(C(C)=O)CC1 (centres undefined) | -0.02% (inactive) | 
10 | CCCNC(=O)C(=O)Nc1ccc2c(c1)N(S(=O)(=O)c1cccs1)CCC2 | 1.18% [at 50 µM, hits give high values] (inactive) | 
11 | COc1ccc(C(C)(C)C)cc1S(=O)(=O)N1CCN(C)CC1 | 0.43% (inactive) | 
12 | CCn1ncc(C2=NOC(C(=O)Nc3cccc(C(C)=O)c3)C2)c1C (centres undefined) | 4.79% (inactive) | 
13 | O=C(COC(=O)c1ccccn1)Nc1ncc(C(F)(F)F)cc1Cl | 1.67% (inactive) | 
14 | CS(=O)(=O)N(CC(=O)NN=C1CCCCCC1)c1ccc(Oc2ccccc2)cc1 | 0.37% (inactive) | 
15 | COc1ccccc1NC(=O)CN1C(=O)C(C)Oc2ccccc21 (centres undefined) | -1.62% (inactive) | 
16 | O=C1CCc2cc(NS(=O)(=O)c3ccc(Cl)cc3)cc3c2N1CC3 | -0.37% [at 50 µM, hits give high values] (inactive) | 
17 | c1ccc(C(c2nnnn2C2CCCCC2)N2CCc3ccccc3C2)nc1 (centres undefined) | 6.52% (inactive) | 
18 | Cc1c(N(C(=O)Nc2ccccc2)C2=NCC(C)S2)c(=O)n(-c2ccccc2)n1C (centres undefined) | 0.11% (inactive) | 
19 | CC(C)Nc1nc(SCC(=O)Nc2ccccc2)nc(N2CCOCC2)n1 | -0.955% [at 50 µM, hits give high values] (inactive) | 
20 | Cc1nc(N2CCN(C(=O)c3ccco3)CC2)c2oc3ccccc3c2n1 | 1.22% (inactive) | 
21 | COc1ccc(CCNC(=O)C23CCC(C)(C(=O)O2)C3(C)C)cc1OC (centres undefined) | 1.58% [at 50 µM, hits give high values] (inactive) | 

Row | Structure (SMILES) | inhibition | inhibition of phage lysis
22 | CCCCS(=O)CC(COC)OC(=O)c1ccccc1 (centres undefined) | 0.21% (inactive) | 
23 | Cc1ccn2cc(-c3cccc(S(=O)(=O)N4CCCCC4)c3)nc2c1 | -0.04% (inactive) | 
24 | COc1ccc2c(c1)C1=C(CC2)C(c2ccc(C)cc2)NC(=S)N1 (centres undefined) | -0.41% (inactive) | 
25 | Cc1ccc(Sc2ncccc2C(=O)NCc2cc([N+](=O)[O-])ccc2O)cc1C |  | 7.85% (inactive)
26 | CCN1C(=O)N[C@@H](c2cccc(C(F)(F)F)c2)[C@@H](C(=O)OC)[C@H]1C | 0.13% (inactive) | 
27 | CCOc1ccc(NC(=S)N2CCCC2)cc1 | 0.16% (inactive) | 
28 | CC(=O)Nc1ccc(Nc2ccc(S(=O)(=O)C(F)(F)F)cc2[N+](=O)[O-])cc1 | -2.27% (inactive) | 
29 | CCOc1ccc(S(=O)(=O)NCc2cccnc2)cc1C | 0.14% (inactive) | 
30 | COc1ccc(N2C(=O)C(CC(=O)Nc3ccccc3)N(Cc3cccs3)C2=O)cc1 (centres undefined) | -4.46% (inactive) | 
31 | CCCn1nc(-c2nnc(-c3ccc(C)c(C)c3)o2)c2ccccc2c1=O | 0.05% (inactive) | 
32 | Cc1ccc(N2C(=O)C3C4CCC(O4)C3C2=O)c(OC(F)F)c1 (centres undefined) | 2% [at 50 µM, hits give high values] (inactive) | 
33 | Clc1ccc(-n2nnnc2-c2cnc3ccc(Cl)cc3c2-c2ccccc2)cc1 | 0.85% (inactive) | 
34 | COc1ccc(C(=O)OCC(=O)NC(C)CCc2ccccc2)cc1OC (centres undefined) | -0.14% (inactive) | 
35 | CCOc1cc(C2NC(=O)c3ccccc3O2)ccc1OC(C)C (centres undefined) | 2.06% (inactive) | 
36 | COC(=O)/C=C/C(=O)Nc1ccc(O)c(Cl)c1 | -2.78% (inactive) | 
37 | O=S(=O)(c1ccc(S(=O)(=O)N(Cc2ccco2)Cc2ccccc2Cl)cc1)N1CCCC1 | 0.31% (inactive) | 
38 | Cc1nn(CC(=O)Nc2ccc(N3CCOCC3)cc2)c(C)c1Br | -0.525% [at 50 µM, hits give high values] (inactive) | 
39 | Cc1ccc(NC(=O)N/C=C/c2ccco2)cc1 | -0.09% (inactive) | 
40 | Cc1cccc(NC(=O)/C(C#N)=C/c2ccc(Cl)cc2)n1 | 0% (inactive) | 
41 | CCOC(=O)C1CCN(C(=O)CN(c2ccc3c(c2)OCO3)S(C)(=O)=O)CC1 | 0.52% (inactive) | 
42 | COc1ccccc1C(=O)NCCC(=O)NC1CCCCCC1 | 0.81% [at 50 µM, hits give high values] (inactive) | 

Row | Structure (SMILES) | inhibition | inhibition of phage lysis
43 | O=C(Nc1ccncc1)Nc1cccc(F)c1 | 0.13% (inactive) | 
44 | COc1cccc(C2C3=C(CC(C)(C)CC3=O)Nc3cc4c(cc32)OCO4)c1 (centres undefined) | 2.26% (inactive) | 
45 | COc1ccc(NS(=O)(=O)c2cccc(C(=O)NCCCN3CCOCC3)c2)cc1 | 1% [at 50 µM, hits give high values] (inactive) | 
46 | CSc1nnc(-c2cccn(Cc3cccc(Cl)c3)c2=O)o1 | 0.19% (inactive) | 
47 | COc1cc(C2NC(=S)NC3=C2CCc2ccccc23)cc(OC)c1OC (centres undefined) | 0.64% [at 50 µM, hits give high values] (inactive) | 
48 | O=C(O)CCC(=NNC(=O)c1cccc(S(=O)(=O)N2CCCCC2)c1)c1ccccc1 | 0.71% [at 50 µM, hits give high values] (inactive) | 
49 | C/C(=N\NC(=O)C(O)c1ccccc1)c1ccc(Cl)cc1 (centres undefined) | 0% (inactive) | 
50 | COc1ccccc1OCC(=O)NNC(=O)c1cccs1 | 5.22% (inactive) | 
51 | COc1ccc(NC(=O)Nc2cc(C(C)(C)C)on2)cc1OC | 1.47% [at 50 µM, hits give high values] (inactive) | 
52 | CCCOc1ccc(C(=O)O)cc1 | -0.2% (inactive) | 
53 | CCOC(=O)C1(Cc2ccc(Cl)cc2)CCN(C(C)Cc2ccc(O)c(OC)c2)CC1 (centres undefined) | 0.5% (inactive) | 
54 | O=C(NN=Cc1ccccc1O)C(O)(c1ccccc1)c1ccccc1 | -1.49% (inactive) | 
55 | CN(C)CCN(C(=O)c1ccc2c(c1)OCCO2)c1nc2ccc(Cl)cc2s1 | 3.17% [at 50 µM, hits give high values] (inactive) | 
56 | COc1ccc(CNC(=O)CN2C(=O)CSc3ccc(S(=O)(=O)N4CCCCC4)cc32)cc1 | 0.13% (inactive) | 
57 | O=C(Oc1coc(CSc2nnc(NC(=O)C3CC3)s2)cc1=O)c1ccccc1 | 4.85% (inactive) | 
58 | COc1ccc(NC(=O)CN2C(=O)/C(=C3\SC(=S)N(CCC(=O)O)C3=O)c3ccccc32)cc1 | 1.3% [at 50 µM, hits give high values] (inactive) | 
59 | O=c1[nH]c2ccccc2c2ccc(Cl)cc12 | -0.77% (inactive) | 
60 | CCC(OC(=O)c1nsc(Cl)c1Cl)C(=O)NCCOC (centres undefined) | -0.07% (inactive) | 
61 | Cc1ccccc1C(=O)N=c1ccn(-c2nc3ccccc3nc2NS(=O)(=O)c2ccccc2)cc1 | 0.1% (inactive) | 
62 | CCN(CC)c1ccc(C(=O)Nc2cccc(F)c2)cc1 | 2.12% (inactive) | 
63 | Cc1cc(OC(=O)c2cccs2)ccc1C(C)C | -0.04% (inactive) | 

Row | Structure (SMILES) | inhibition | inhibition of phage lysis
64 | Cc1cc(N(C)/N=C/c2ccccc2O)nc(-c2ccccc2O)n1 | -1.22% (inactive) | 
65 | COC(=O)c1sccc1NC(=O)Nc1cccc(Cl)c1Cl | 0.2% (inactive) | 
66 | O=C(NCc1cc([N+](=O)[O-])ccc1O)c1cccnc1Sc1ccc(Cl)cc1 | 7.97% (inactive) | 
67 | Clc1ccc(-c2ccc(/C=N/Nc3nncc(-c4ccccc4)n3)o2)cc1 | 0.65% (inactive) | 
68 | Cc1cccc2c1nc(-c1ccccc1)n1nnnc21 | -2.7% (inactive) | 
69 | Cc1cc(C)n(CC(=O)NCc2ccccc2)c(=O)c1C#N | 0.26% (inactive) | 
70 | COc1ccc2[nH]c3c(c2c1)CCN1C(=O)N([C@@H](C)C(=O)NCc2ccc(F)cc2)C(=O)[C@]31C | 1.55% (inactive) | 
71 | CCOC(=O)c1c(C)n(C)c2cc(-c3ccc(F)cc3)c(O)cc12 | 7.65% (inactive) | 
72 | Cc1noc(/C=C/c2ccco2)c1S(=O)(=O)N1CCC(C(=O)NCc2ccco2)CC1 | 0.57% (inactive) | 
73 | O=C(Nc1cc2c3c(c1)CC(=O)N3CCC2)c1c(F)cccc1F | 1.43% [at 50 µM, hits give high values] (inactive) | 
74 | CCN(CC)c1ccc(NC(=O)c2ccc3c(c2)OCO3)cc1 | 2.01% (inactive) | 
75 | Cc1ccc(Sc2ncccc2C(=O)NCc2cc([N+](=O)[O-])ccc2O)c(C)c1 |  | 5.51% (inactive)
76 | COc1cc(C2C(C#N)=C(N)Oc3n[nH]c(-c4ccncc4)c32)cc(OC)c1OC (centres undefined) | 1.19% (inactive) | 
77 | CC(=O)NN=C1CCC(c2ccccc2)CC1 (centres undefined) | 4.73% (inactive) | 
78 | O=C(Cn1cnc(S(=O)(=O)N2CCCC2)c1)Nc1ccccc1 | 0.25% (inactive) | 
79 | CCOc1ccc(C(=O)C(CCC(CN(C)C)C(=O)c2ccc(OCC)cc2)CN(C)C)cc1 (centres undefined) | 0.87% (inactive) | 
80 | CCc1cc2cc(C)cc(C)c2nc1SCC(=O)Nc1cc(C)on1 | 0.23% (inactive) | 
81 | COc1ccc(C(CNC(=O)c2cncc(Br)c2)N(C)C)cc1 (centres undefined) | -0.11% (inactive) | 
82 | C=CCN1C(=O)CN=C1Nc1cc(C)cc(C)c1 | -1.02% (inactive) | 
83 | O=c1c(Cl)c(NS(=O)(=O)c2ccccc2)cnn1-c1ccccc1 | 0.1% (inactive) | 
84 | O=C(Nc1ccc(Cl)c(S(=O)(=O)N2CCOCC2)c1)[C@@H]1CCCN1C(=O)c1cccs1 | 0.43% [at 50 µM, hits give high values] (inactive) | 
